Laboratory results from PubChem BioAssay.
Values without a mark were called inactive. The source made the active and inactive calls.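 How the source made its calls: active means compounds that lower survival of HCT116 colon cancer cells in the luminescence readout, no numeric limit stated; inactive means the rest.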

Test: HCT116 colon cancer cell growth inhibition, primary screen, CellTiter-Glo luminescence, NPC library (AID 1117342)
Conditions: at 20 µM (top of the series)

Structure (SMILES) | inhibition of viability
CC(O)CCCCn1c(=O)c2c(ncn2C)n(C)c1=O (stereo not given) | 0.8%
O=C(O)C(Cc1cc(I)c(O)c(I)c1)c1ccccc1 (stereo not given) | 40.4%
CCC(C(=O)O)c1ccc(N2Cc3ccccc3C2=O)cc1 (stereo not given) | -4.3%
O=C(N/N=C/c1ccccc1O)c1ccncc1 | 88.7% (active)
CC12CCC(C[N+](C)(CCC[N+](C)(C)C)C1)C2(C)C (stereo not given) | -7.3%
CC1(C)OC[C@@H](COC(=O)CCc2ccc(OC[C@@H](O)CNCCNC(=O)N3CCOCC3)cc2)O1 | 8%
O=C(Nc1ncc([N+](=O)[O-])s1)c1cccs1 | 41.2%
COc1cc(NS(=O)(=O)c2ccc(N)cc2)nc(C)n1 | -4.3%
Cc1ccc(S(=O)(=O)NC(=O)NC2CCCCC2)cc1 | 0.6%
C=CCOc1cc(Cl)ccc1C(=O)NCCN(CC)CC | 30%
COc1cc(/C=C/C(=O)O[C@H]2CC[C@]34C[C@]35CC[C@]3(C)[C@@H]([C@H](C)CCC=C(C)C)CC[C@@]3(C)[C@@H]5CC[C@H]4C2(C)C)ccc1O | 10%
C[C@@H](O)[C@H](N)C(=O)O | -31.1%
CCOc1ccccc1O[C@H](c1ccccc1)[C@H]1CNCCO1 | 22.7%
O=C(/C=C/c1ccccc1)OCc1ccccc1 | 5.05%
CN[C@H](CC(C)C)C(=O)N[C@H]1C(=O)N[C@@H](CC(N)=O)C(=O)N[C@H]2C(=O)N[C@H]3C(=O)N[C@H](C(=O)N[C@H](C(=O)O)c4cc(O)cc(O)c4-c4cc3ccc4O)[C@H](O)c3ccc(c(Cl)c3)Oc3cc2cc(c3O[C@@H]2OC(CO)[C@@H](O)[C@H](O)[C@@H]2O[C@H]2C[C@](C)(N)[C@H](O)[C@H](C)O2)Oc2ccc(cc2Cl)[C@H]1O (stereo not given in full) | -1.3%
